Screening results: PubChem BioAssay, National Center for Advancing Translational Sciences (NCATS)
Shown are actives, neighbours in structure and some others; about 22% of the full set was active somewhere.
Cycloheximide cs: affects cycloheximide protein synthesis inhibition readout, counter-screen; cell reporter, cycloheximide protein synthesis inhibition counterscreen; AID 2314; max response, %; 12% of 300,000 active; in the data active = max response mostly above about 13%, no sharp cut-off; inactive = mostly below about 14%; also: read at 38.3 µM for the half of the compounds with a filed dose; 0% is about no effect
LmPK inhibitor: LmPK (Leishmania mexicana) enzyme inhibition. AID 1721. purified LmPK, Kinase-Glo ATP luminescence, 1 h. 0.37% of 290,000 active. Potency, µM (series often up to 57.5 µM), inactives show at the highest dose activity change, negative = inhibition, usual class: inhibitors; also: potency is read from the fitted curve at half-maximal effect; % is scaled to controls: 0 for no effect and ±100 for the full control effect
Target sequence (Q27686 whole entry, looked up): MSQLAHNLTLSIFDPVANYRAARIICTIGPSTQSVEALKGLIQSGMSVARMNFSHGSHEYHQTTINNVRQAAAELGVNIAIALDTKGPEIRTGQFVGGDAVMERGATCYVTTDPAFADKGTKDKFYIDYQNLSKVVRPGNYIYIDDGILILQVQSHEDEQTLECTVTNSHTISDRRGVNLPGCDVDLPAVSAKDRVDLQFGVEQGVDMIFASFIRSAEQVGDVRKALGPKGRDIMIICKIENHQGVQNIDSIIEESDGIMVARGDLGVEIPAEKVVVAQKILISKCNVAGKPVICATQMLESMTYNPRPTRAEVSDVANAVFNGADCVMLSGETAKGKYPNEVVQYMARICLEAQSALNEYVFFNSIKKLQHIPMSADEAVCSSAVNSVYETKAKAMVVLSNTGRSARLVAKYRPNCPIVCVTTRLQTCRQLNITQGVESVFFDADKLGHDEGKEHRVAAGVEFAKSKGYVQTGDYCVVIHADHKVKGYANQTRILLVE
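Kinase-Glo luminescence read after 1 h RT reaction of 0.1 nM LmPK with 0.5 mM PEP and 0.1 mM ADP. Activity scaled between uninhibited and enzyme-free controls.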
Pf growth 96h: P. falciparum growth inhibition at 96 hours; P. falciparum luciferase reporter growth, 96 h; Potency, µM (doses to about 28.7 µM), for the others: at the highest dose activity change, negative = inhibition, actives largely listed as inhibitors; 6.9% of 320,000 active; AID 504834; also: potency is read from the fitted curve at half-maximal effect; % is scaled to controls: 0 for no effect and ±100 for the full control effect
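Plates of compound plus infected erythrocytes (2% hematocrit, 0.05% parasitemia final) incubate 96 hours, 37 C, 5% CO2. Detection reagent added; reduced luminescence from the parasites' luciferase reporter flags inhibition.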
Shiga toxin inh: Shiga toxin inhibition; 9.2% of 290,000 active; Vero cells, Shiga toxin protein synthesis inhibition reporter; inhibition, % at 38.7 µM; in the data active = inhibition mostly above about 28%, no sharp cut-off; inactive = mostly below about 43%; also: 0% is about no effect
Pf growth 48h: inhibits P. falciparum growth in the first generation, 48 h; P. falciparum luciferase growth in erythrocytes, 48 h; Potency, µM (titrated, usually from 28.7 µM), inactives show at the highest dose activity change, negative = inhibition, usual class: inhibitors; 5.9% of 310,000 active; also: potency is read from the fitted curve at half-maximal effect; % is scaled to controls: 0 for no effect and ±100 for the full control effect
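Luminescence readout; reporter = integrated firefly luciferase in P. falciparum. RBC culture at 2% hematocrit, 0.1% parasitemia final, 37 C/5% CO2; decreased signal taken as growth inhibition.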
* hit, by the source's call; i = inactive; ? = inconclusive; . = not tested or not shown; + = active, no number; [ ] = another dose, or the depositor's remark. Unless noted, calls follow the shape of the dose curve; as a rule, active = well fitted inhibition curve with a large enough effect; inconclusive = small, poorly fitted or top-dose-only effect, or another doubt; inactive = no such curve, though single readings can be large or run the other way.

SMILES	Cycloheximide cs	LmPK inhibitor	Pf growth 96h	Shiga toxin inh	Pf growth 48h
CC(=O)NNS(=O)(=O)c1ccc(-c2cc(C(F)(F)F)n(C)n2)s1	1	-5%	-14%	12	1%
COc1ccc(CCNC(=O)CNCC(c2ccccc2)N(C)C)cc1OC (stereo not drawn)	16	-4%	1%	4	?
O=C(C[n+]1cn(C(F)F)c2ccccc21)c1ccc(Br)cc1	28*	2%	18%	62*	-6%
NC(N)=Nc1nc2ccc(Cl)cc2c(=O)[nH]1	6	-4%	26%	-9	-3%
COC(=O)C1=C(c2cccc(OCc3ccccc3)c2)C[C@@H]2CC[C@H]1N2C(=O)NCc1ccc(Cl)cc1	.	.	?	.	8.3µM*
C=CCCN(C(C(=O)OC)C(C)C)S(=O)(=O)c1ccccc1Br (stereo not drawn)	-1	-1%	?	-5	-28%
O=C(COC(=O)c1ccccc1Br)NCCC1=CCCCC1	29*	6%	21%	75*	52%
COc1ccc(Cl)cc1Nc1nnc(-c2ccncc2)s1	-3	-10%	30%	-3	2%[0.00184 µM]
O=C(NCC1CCCO1)C(c1cccs1)N(Cc1ccccc1)C(=O)c1ccc(-c2ccccc2)[nH]1 (stereo not drawn)	5	-2%	i	-5	?
O=C(CNc1ccc(Br)cc1)NNC1=NCCC1	-6	7%	32%	12	-8%
O=c1c2ccccc2c(C=Nc2cccc(S(=O)(=O)NC3=NCCCCC3)c2)c(O)n1Cc1ccccc1	0	5%	?	-6	1.7µM*
N#Cc1nc(-c2ccco2)oc1NCCc1ccccc1	28*	2%	-6%	27*	-4%
CCN(CC)CCN(C(=O)c1ccc2c(c1)CCCC2)c1nc2ccc(C)cc2s1	20*	1%	?	32	13µM*
CCOC(C(=O)OCCC[N+](C)(CC)CC)(c1ccccc1)c1ccccc1	6	9%	.	21	2.1µM*
COc1cc2c(cc1OC)-c1cc(NC3CCCCCCC3)nc(=O)n1CC2	-4	3%	7.4µM*	-4	?
CC1CCN(CCNC(=O)c2ccc3c(=O)n(Cc4ccc(Cl)cc4)c(=S)[nH]c3c2)CC1	9	5%	-6%	-1	3.7µM*
Cc1ccc(Nc2nnc(-c3ccncc3)s2)c(Br)c1	27*	3%	?	26	?
O[C@@H]1CCN2Cc3ccccc3N=C12	-1	.	.	10	.
O=C1/C(=C\c2ccccc2)C2OCC=C3CN4CCC56c7ccccc7N1C5C2C3CC46 (stereo not drawn)	-3	3%	2.6µM*	-5	2.3µM*
COC(=O)C1=C(c2cccc(C#N)c2)C[C@@H]2CC[C@H]1N2C(=O)NC(C)C	.	.	32%	.	-1%
O=C(NCC(=O)N(c1ccccc1)C(C(=O)NC1CCCCC1)c1ccncc1)c1ccco1 (stereo not drawn)	-1	3%	1%	-23	25%
C/C=C/c1ccc(OCCSc2nc(C)cc(=O)[nH]2)c(OC)c1	24*	2%	-12%	77*	?
CCOC(=O)Cc1csc(NC(=O)Nc2cccc(OC)c2)n1	17*	0%	10µM*	30	?
COc1ccc(/C=N/NC(=O)c2ccoc2C)cc1CN1CCN(c2ccc(F)cc2)CC1	45*	-2%	?	51*	9.3µM*
CC(C)C[C@H]1C(=O)N2CCC[C@H]2[C@]2(O)O[C@](NC(=O)[C@@H]3C=C4c5cccc6[nH]cc(c56)C[C@H]4N(C)C3)(C(C)C)C(=O)N12	.	.	3.7µM*	.	2.9µM*
SMILES	Cycloheximide cs	LmPK inhibitor	Pf growth 96h	Shiga toxin inh	Pf growth 48h
O=C(NCC(=O)N(c1cnc2ccccc2c1)C(C(=O)NC1CCCC1)c1ccncc1)c1ccco1 (stereo not drawn)	15*	-2%	-41%	18	6%
Cc1nc2ccc(NC(=S)NCCCO)cc2nc1C	13	6%	47%	40	47%
Cc1sccc1/C=N/NC(=O)c1ccco1	7	-14%	?	-22	-8%
COc1ccc(C2C3=C(N=C4SCC(=O)N42)c2ccccc2CC3)cc1OC (stereo not drawn)	-1	1%	14%	-9	2.3µM*
Cn1c(CNC(=O)C(Cc2ccccc2)NC(=O)c2ccccc2F)cc(=O)n(C)c1=O (stereo not drawn)	-5	0%	4%	1	4%
COc1ccc(OCC(=O)N(Cc2ccc(C)o2)C2CCS(=O)(=O)C2)cc1 (stereo not drawn)	-1	0%	21%	-6	20%
CC1CN(C(=O)COc2ccc3c(-c4ccccc4)cc(=O)oc3c2)CC(C)O1 (stereo not drawn)	.	.	?	.	-6%
COC(=O)c1sc(-c2cccs2)cc1N	40*	-5%	61%	47*	85%
O=C(O)C(O)(c1ccccc1)C1CCCCC1 (stereo not drawn)	3	-3%	?	-7	-2%
COc1cc(/C=N/NC(=O)c2cc(C)oc2C)cc(OC)c1OC	6	7%	-16%	-1	-71%
CCc1cc(C(=O)OC)c(NC(=O)c2ccoc2C)s1	-2	4%	?	3	?
CC(C)(C)c1csc(NC(=O)c2cccs2)n1	44*	-7%	?	71*	55%
CC(=O)NC1=C(Nc2ccc(N(C)C)cc2)C(=O)c2ccccc2C1=O	46*	-15%	?	116*	?
O=C(NC[C@@H]1CCCO1)c1cccc2c1C(=O)c1ccc(Cl)cc1S2(=O)=O	.	.	?	.	-3%
CN(C)S(=O)(=O)Oc1ccc(C(=O)Nc2cccc(Cl)c2)cc1	56*	-9%	0%	89*	0%
CC(C)C[C@H]1C(=O)N2CCC[C@H]2[C@]2(O)O[C@](NC(=O)[C@@H]3C=C4c5cccc6[nH]c(Br)c(c56)C[C@H]4N(C)C3)(C(C)C)C(=O)N12	-1	.	.	-2	.
Cc1noc(C)c1C(=O)OC(C)C(=O)Nc1ccc(C(N)=O)cc1 (stereo not drawn)	.	.	-14%	.	?
Cc1cc(C(=O)CSc2nnc(-c3ccc(F)cc3)o2)c(C)n1CC1COc2ccccc2O1 (stereo not drawn)	-4	2%	?	2	?
CCCC(=O)C1=C(O)C(C(=O)OC)C(C)(C)CC1=Nc1cccc([N+](=O)[O-])c1 (stereo not drawn)	1	6%	-29%	.	?
CCCC(c1nnnn1CS(=O)(=O)c1ccc(C)cc1)N1CCN(C2CCCC2)CC1 (stereo not drawn)	-8	-1%	7%	-1	?
O=Cc1ccccc1OCCCOc1cccc2cccnc12	24*	-4%	327%	56*	34%
Cc1nc(-c2cccc(NC(=O)c3cccc(S(=O)(=O)N4CCCC4)c3)c2)cs1	.	.	?	.	12µM*
